# Source: PubChem BioAssay (NMMLSC)
# Rows were chosen to be rich in hits. Some 2.5% of all compounds tested hit in one or more screens of this group.
# GRK2 inh: inhibitors of human GRK2 displacing RNA aptamer; bead flow cytometry, FAM-aptamer displacement from GRK2; 0.59% of 330,000 active; inhibition of aptamer binding, % at 10 µM; AID 488847; P25098;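 active = inhibition of aptamer binding above 40%, roughly 3 SD of noise, on plates passing a quality check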;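 note: median bead fluorescence of bound FAM aptamer so fluorescent compounds give negative values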
# MEKK2 WT-MEK5: raises or lowers MEK5 binding to wildtype human MEKK2 PB1 domain. bead flow cytometry, Alexa488-MEK5 binding to MEKK2 WT; actives lie on both sides. binding response (% of control), % at 10 µM. 1.1% of 290,000 active; in the data active = binding response below about 67% or above about 130%
# MEKK3 PB1 HTS: MEKK3-MEK5 PB1 interaction, increase or decrease. Q99759. bead-based flow cytometry, Alexa488-MEK5 binding to MEKK3; actives lie on both sides; 0 = blocked by unlabeled MEK5, 100 = vehicle. binding response (% of control), % at 10 µM. 1.4% of 290,000 active. AID 1529;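 active = binding response more than 3 SD above or below the average of its plate-row segment, actives on both sides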;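 note: Alexa488 bead fluorescence after subtracting the streptavidin-only scavenger bead signal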
# Target sequence (Q99759 whole entry, looked up): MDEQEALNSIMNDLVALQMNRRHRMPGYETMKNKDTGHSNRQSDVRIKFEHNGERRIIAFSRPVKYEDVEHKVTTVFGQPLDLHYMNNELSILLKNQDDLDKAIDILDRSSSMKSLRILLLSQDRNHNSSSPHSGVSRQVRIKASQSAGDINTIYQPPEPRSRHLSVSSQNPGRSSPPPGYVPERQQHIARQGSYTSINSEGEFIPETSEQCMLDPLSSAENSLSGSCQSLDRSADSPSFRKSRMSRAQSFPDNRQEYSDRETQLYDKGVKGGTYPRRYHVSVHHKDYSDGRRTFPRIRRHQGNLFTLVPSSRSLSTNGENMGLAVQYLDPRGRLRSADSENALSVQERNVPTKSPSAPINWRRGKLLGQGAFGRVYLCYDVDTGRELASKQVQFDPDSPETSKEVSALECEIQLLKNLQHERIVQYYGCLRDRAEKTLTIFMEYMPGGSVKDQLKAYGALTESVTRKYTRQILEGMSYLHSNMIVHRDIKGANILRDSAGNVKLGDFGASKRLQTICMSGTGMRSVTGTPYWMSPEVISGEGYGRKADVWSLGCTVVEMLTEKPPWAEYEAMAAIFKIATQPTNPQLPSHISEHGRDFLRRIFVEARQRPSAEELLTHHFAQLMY
# MEKK2 mut-MEK5: signal of MEK5 binding to mutant human MEKK2 PB1 domain. bead flow cytometry, Alexa488-MEK5 binding to MEKK2 mutant. percent response, % at 10 µM. 0.35% of 290,000 active; in the data active = percent response above about 24%, passing the limit was not always enough
# MEKK2wt confirm: raises or lowers MEK5 binding to wildtype human MEKK2, retest; shares compounds with MEKK3 PB1 HTS; bead flow cytometry, Alexa488-MEK5 binding to MEKK2 WT; actives lie on both sides; binding response (% of control), % at 10 µM; 2.4% of 5,900 active; AID 1892; in the data active = binding response below about 16% or above about 210%; inactive = in between
# MEKK2mut confirm: signal of MEK5 binding to mutant human MEKK2, retest; shares compounds with MEKK3 PB1 HTS; bead flow cytometry, Alexa488-MEK5 binding to MEKK2 mutant; percent response, % at 10 µM; 2% of 5,900 active; AID 1893; in the data active = percent response mostly above about 71%, no sharp cut-off; inactive = mostly below about 38%;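 note: higher means compound restores mutant binding toward wildtype level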
# MEKK3-MEK5 inh: MEKK3-MEK5 PB1 inhibition, single concentration confirmation; shares compounds with MEKK3 PB1 HTS; bead flow cytometry, Alexa488-MEK5 binding to MEKK3; active compounds read low; binding response (% of control), % at 10 µM; 1.8% of 5,900 active; AID 1894;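 active = binding response below 72% of control, or above a set upper limit, though filed actives all read lower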;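 note: 100% = DMSO only wells and 0% = binding blocked by excess unlabeled MEK5; lower values mean stronger disruption of MEK5 binding to MEKK3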
# Active calls of the source: *; · = no result shown; [ ] = another dose, or the depositor's remark.
SMILES,GRK2 inh,MEKK2 WT-MEK5,MEKK3 PB1 HTS,MEKK2 mut-MEK5,MEKK2wt confirm,MEKK2mut confirm,MEKK3-MEK5 inh
COc1ccc(S(=O)(=O)NCC2CCCN(Cc3cccc(C(C)=O)c3)C2)cc1 (stereo not drawn),0.0,96.0,96.0,-4.0,·,·,·
CC1CCN(CCCNC(=O)c2ccc(N3CCCC3=O)cc2)CC1,0.0,101.0,97.0,2.0,·,·,·
CCOC(=O)Cc1c(C)nc2c(-c3ccc(Cl)cc3)c(C)nn2c1C,0.0,·,0.0*[inhibitor],-34.0,90.0,-10.0,89.0
CN1CCN(c2nc3c(c(=O)n(C)c(=O)n3C)n2CCSc2nnnn2-c2ccccc2)CC1,2.0,101.0,97.0,-1.0,·,·,·
CCn1nnnc1-c1ccc(OC)c(S(=O)(=O)NCCc2ccccc2)c1,0.0,101.0,45.0*[inhibitor],1.0,101.0,-1.0,98.0
CC(Oc1ccc2c(c1)oc(=O)c1ccccc12)C(=O)NCCCN1CCOCC1 (stereo not drawn),0.0,106.0,105.0,7.0,·,·,·
C=C1CCN([C@@H](Cc2ccccc2)C(=O)NCc2ccc(Cl)c(Cl)c2)S(=O)(=O)c2ccccc21,0.0,90.0,84.0,-5.0,·,·,·
FC(F)(F)c1cccc(NC(=S)NNC(=S)Nc2cccc(C(F)(F)F)c2)c1,0.0,107.0,102.0,-5.0,·,·,·
NC(=O)CC(NC(=O)c1cccc(Br)c1)c1ccc(N2CCC(Br)CC2)c([N+](=O)[O-])c1 (stereo not drawn),0.0,90.0,94.0,-5.0,·,·,·
O=C(COc1ccccc1)NCC1(N2CCCCC2)CCCCC1,0.0,147.0*,103.0,31.0,115.0,-2.0,101.0
CC(C)OC(=O)/C(=C/c1ccc2c(c1)c1ccccc1n2C)NC(=O)c1ccccc1,2.0,104.0,103.0,5.0,·,·,·
COC(=O)c1c(NC(=O)COC(=O)CCc2ccc(S(=O)(=O)N3CCOCC3)cc2)sc2c1CCC2,6.0,104.0,136.0*,0.0,95.0,-8.0,101.0
COc1ccc2cc3cc(C(=O)NC(C)C)oc3nc2c1,2.0,117.0,124.0*,5.0,101.0,0.0,103.0
CC1=CS(=O)(=O)CC1Sc1ncn[nH]1 (stereo not drawn),2.0,76.0,64.0*[inhibitor],5.0,42.0,0.0,81.0
Cc1ccccc1N(CC(=O)NC1CCCC1)C(=O)C1(C)CC(=O)N=C2C=CC(Cl)=CN21 (stereo not drawn),0.0,99.0,103.0,1.0,·,·,·
CNC(=S)Nc1ccc(OC)c(OC)c1,4.0,3.0*[inhibitor],2.0*[inhibitor],-21.0,100.0,3.0,104.0
CCOC(=O)CC(=O)CSc1nc(-c2cccnc2)ccc1C#N,1.0,100.0,98.0,1.0,·,·,·
CC(=O)Nc1ccc(OCc2cnc(Cl)s2)cc1,2.0,106.0,104.0,4.0,·,·,·
CCc1ccc(C2CC(c3ccco3)=NN2S(C)(=O)=O)cc1 (stereo not drawn),0.0,·,89.0,55.0*,81.0,-9.0,89.0
Clc1ccc(C2=NN(c3ccccc3)C(c3ccco3)C2)cc1 (stereo not drawn),0.0,91.0,89.0,-14.0,·,·,·
COCC(=O)Nc1cc(C(=O)Nc2ccccc2C)ccc1Cl,0.0,83.0,82.0*[inhibitor],-12.0,94.0,-9.0,98.0
Cn1c(=O)[nH]c(=O)c2[nH]c(N(Cc3ccccc3)Cc3ccccc3)nc21,4.0,121.0,122.0*,15.0,98.0,0.0,101.0
CC(=O)CN1Cc2ccccc2/C1=N\C(=O)Nc1ccccc1,0.0,86.0,77.0*[inhibitor],-9.0,101.0,-6.0,101.0
Cc1c2cnn(CC(=O)NCCCN3CCCCC3C)c(=O)c2c(C)n1Cc1ccccc1 (stereo not drawn),0.0,145.0*,101.0,28.0*,130.0,21.0,104.0
CC1CCN(Cc2c(O)ccc3c(=O)c(-c4nc5ccccc5s4)c(N)oc23)CC1,0.0,120.0,109.0,7.0,·,·,·
SMILES,GRK2 inh,MEKK2 WT-MEK5,MEKK3 PB1 HTS,MEKK2 mut-MEK5,MEKK2wt confirm,MEKK2mut confirm,MEKK3-MEK5 inh
O=C(/C=C/c1ccc(Br)o1)NC(c1ccccc1)c1ccccc1,7.0,102.0,140.0*,1.0,97.0,-5.0,102.0
O=C(NC12CC3CC(CC(C3)C1)C2)C1CC(=O)N(c2ccccc2)C1 (stereo not drawn),0.0,100.0,107.0,25.0*,99.0,-3.0,99.0
CCOc1ccc2nc(N(CCN(CC)CC)C(=O)/C=C/c3cccs3)sc2c1,0.0,157.0*,109.0,16.0,·,·,·
O=C(COC(=O)Cc1ccsc1)Nc1ccc(F)cc1Cl,0.0,·,·,·,·,·,·
FC(F)Sc1ccc(NC(=S)NC2CCC(NC(=S)Nc3ccc(SC(F)F)cc3)CC2)cc1 (stereo not drawn),0.0,145.0*,112.0,9.0,131.0,12.0,104.0
CCC(C)(C)C(=O)Nc1ccc(C(N)=O)cc1,0.0,103.0,102.0,5.0,·,·,·
CCOC(=O)Cc1c(C)nc2c(-c3ccccc3OC)c(C)nn2c1C,0.0,93.0,94.0,1.0,·,·,·
COc1ccc(C2N(c3cc(C)on3)C(=O)C3CCCN32)cc1OC (stereo not drawn),1.0,97.0,91.0,-1.0,·,·,·
COc1ccc2[nH]c(C)c(CCNC(=S)Nc3cccc(C)c3)c2c1,0.0,1.0*[inhibitor],1.0*[inhibitor],-14.0,93.0,-6.0,98.0
O=C(CN1CCN(S(=O)(=O)c2ccccc2)CC1)Nc1ccccc1Cl,2.0,107.0,106.0,6.0,·,·,·
CCOC(=O)c1nnn2c1nc(SCC(C)=O)c1ccccc12,1.0,138.0*,132.0*,32.0,99.0,-4.0,100.0
CCN(CC)CCN(C(=O)c1ccc(S(=O)(=O)N2CCCC2)cc1)c1nc2cc(C)cc(C)c2s1,0.0,142.0*,105.0,21.0,135.0,12.0,101.0
S=c1sc(SCCOc2ccccc2)nn1-c1ccccc1,2.0,104.0,132.0*,1.0,96.0,-3.0,101.0
Cc1ccc(NC(=O)COC(=O)CC2CCCC2)cc1Cl,0.0,82.0,70.0*[inhibitor],-3.0,100.0,0.0,97.0
COc1ccc(NC(=O)c2coc3ccccc23)cc1OC,3.0,101.0,99.0,10.0,·,·,·
COc1cc(NS(=O)(=O)c2ccc(NC(=S)NC(=O)C(C)(C)C)cc2)nc(OC)n1,0.0,51.0,38.0*[inhibitor],-23.0,98.0,0.0,105.0
CC1CCC(NC(=O)C(=O)Nc2ccc3c(c2)OCO3)CC1 (stereo not drawn),1.0,98.0,101.0,2.0,·,·,·
COc1ccc(C2NC(c3ccc(OC)cc3)C(C)C(=O)C2C)cc1 (stereo not drawn),3.0,97.0,100.0,0.0,·,·,·
Cc1ccc(-c2cc(C(F)(F)F)c(C#N)c(=O)[nH]2)cc1,1.0,101.0,108.0,2.0,·,·,·
